From PubChem
ELG1 DNA repair – inhibitors of ELG1-dependent DNA repair in HEK293T cells; actives 2.3% (n = 330,000); HEK293T ELG1-luciferase reporter, luminescence, 16 h; DNA damage induced by 5-fluorouridine; Potency, µM (series often up to 46.1 µM), actives largely listed as inhibitors; also: nearly all actives have a fitted effect of over 55% in size
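Luminescence from the luciferase reporter, measured 30 min after ONE-Glo reagent at room temperature, was the read-out. Beforehand, 2,000 cells per well were exposed for 16 hr at 37 °C to 5-fluorouridine together with compound or vehicle.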
TSHR antagonist – blocks TSH signaling through the human TSH receptor | P16473 | TSHR-expressing cells, TSH-stimulated cAMP HTRF, 2 h; stronger effect = lower value | activity change, negative = inhibition, % at 11.5 µM | actives 0.2% (n = 330,000);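 active = activity change below a set negative limit, meaning inhibition stronger than a set level, cut at about -70% in these data; inconclusive = activity change between two set negative limits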
Target sequence (P16473 whole entry, looked up): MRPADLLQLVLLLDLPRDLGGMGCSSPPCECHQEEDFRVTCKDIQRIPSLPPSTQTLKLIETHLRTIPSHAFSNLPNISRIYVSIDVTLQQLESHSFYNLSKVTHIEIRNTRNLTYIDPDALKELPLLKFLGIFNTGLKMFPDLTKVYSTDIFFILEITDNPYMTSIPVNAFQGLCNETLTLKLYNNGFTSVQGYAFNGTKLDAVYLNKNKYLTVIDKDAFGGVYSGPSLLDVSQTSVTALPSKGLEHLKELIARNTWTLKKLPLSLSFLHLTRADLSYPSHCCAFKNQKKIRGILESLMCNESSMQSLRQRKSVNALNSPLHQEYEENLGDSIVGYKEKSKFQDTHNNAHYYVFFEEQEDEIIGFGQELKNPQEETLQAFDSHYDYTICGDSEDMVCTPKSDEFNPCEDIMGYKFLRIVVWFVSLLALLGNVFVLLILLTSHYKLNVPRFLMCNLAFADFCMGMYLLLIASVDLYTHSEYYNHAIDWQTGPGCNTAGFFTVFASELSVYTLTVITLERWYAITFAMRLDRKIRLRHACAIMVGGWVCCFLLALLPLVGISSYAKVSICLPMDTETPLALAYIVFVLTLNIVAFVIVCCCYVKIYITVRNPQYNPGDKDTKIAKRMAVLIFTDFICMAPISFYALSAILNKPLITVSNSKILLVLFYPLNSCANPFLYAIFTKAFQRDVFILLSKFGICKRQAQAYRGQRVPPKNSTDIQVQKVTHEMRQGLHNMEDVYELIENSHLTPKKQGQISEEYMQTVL
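Cell-based HTRF cAMP assay; TSHR cells + compound, TSH EC80 (4nM final), 2 h, 37 deg C. Lysis with anti-cAMP cryptate and cAMP-d2, 30 min RT, read 665/620 nm.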
RORg inh – inhibitors of mouse ROR gamma transcriptional activity | AID 2551 | P51450 | actives 5.4% (n = 310,000) | Potency, µM (series often up to 53.6 µM), usual class: inhibitors | Drosophila S2 Gal4-RORgamma UAS-luciferase reporter, 20 h; also: nearly all actives have a fitted effect of over 60% in size
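Compounds are pin-transferred onto Drosophila Schneider cells expressing a copper-inducible Gal4–ROR gamma transactivation domain fusion. After 1 hr, copper sulfate is added to 700 uM final; luciferase is read 20 hr later.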
Coupling enz – inhibits coupling enzyme system, counter-screen for aldolase hits; actives 0.67% (n = 290,000); activity change, negative = inhibition, % at 58.2 µM, hits read low; coupling enzyme system counterscreen, AmpLite Red fluorescence; in the data active = activity change below about -30%
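Coupling enzymes only (glyceraldehyde-3-phosphate) + compound, at 57.5 uM final, 10 min RT; add substrate/coupling/AmpLite Red mix, 20 min RT; fluorescence ex 525/em 598 nm. Actives flag coupling-system interference.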
Gal4-VP16 FLuc – counter-screen for ROR gamma inhibitors: Gal4-VP16 reporter; AID 2546; actives 3.5% (n = 310,000); Drosophila S2 Gal4-VP16 UAS-luciferase, luminescence, 20 h; Potency, µM (doses to about 53.6 µM), actives largely listed as inhibitors;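 also: Gal4-VP16 expression switched on by copper sulfate through the metallothionein promoter; nearly all actives have a fitted effect of over 50% in size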
Hits are given with their value; i = inactive; ? = inconclusive; nt = no result shown; ! = a repeat was not active; [ ] = dose if it differs, or a comment. In the library only some 8% were active in any assay of this set; here they are far more common. Unless noted, calls follow the shape of the dose curve; as a rule, active = well fitted curve in the direction sought with a large enough effect; inconclusive = small, poorly fitted or top-dose-only effect, or another doubt; inactive = no such curve, though single readings can be large; an effect the other way counts as inactive or inconclusive.

SMILES	ELG1 DNA repair	TSHR antagonist	RORg inh	Coupling enz	Gal4-VP16 FLuc
CN(C)c1ccc(NC(=O)c2cnsn2)cc1	?	i	10µM	i	10µM
COc1cnc(-c2ccccn2)nc1Oc1ccccc1Cl	?	i	2.24µM	i	12.6µM
CC(C)Cn1c(N)c(C(=O)COC(=O)c2ccccc2C(=O)c2ccccc2)c(=O)n(C)c1=O	16µM	i	nt	nt	nt
COc1ccc(C2c3ccc4ccccc4c3Oc3ncn(CCN(C)C)c(=N)c32)cc1 (stereo not drawn)	i	i	31.6µM	i	?
O=C(CNCc1ccccn1)Nc1ccc([N+](=O)[O-])cc1C(=O)Nc1ccccc1F	23µM	i	20µM	i	i
CC1(C)CC(=O)c2cc(C(=O)NC3CCSC3=O)c(=O)n(-c3ccccc3)c2C1 (stereo not drawn)	i	i	i	i	i
CCN(CC)S(=O)(=O)c1cc(NC(=O)C(C)N(C)CC(=O)Nc2c(C)cccc2C)ccc1C (stereo not drawn)	20.6µM	i	i	i	i
NC(=O)c1ccccc1N/C=C/C(=O)c1cccs1	?	i	?	i	i
CCC(C)c1ccccc1NC(=O)c1cc(C)no1 (stereo not drawn)	i	i	i	i	i
CCOc1ccccc1C1c2[nH]c3ccccc3c2C[C@H]2C(=O)N(C3CC3)CC(=O)N12 (stereo partly drawn)	i	i	i	i	i
O=C(N/N=C/c1ccccc1OC(=O)c1ccc2c(c1)OCO2)c1cccc(F)c1	i	i	12.6µM	i	?
Cc1ccc(S(=O)(=O)NCC(C)n2nc(C)nc2C)cc1 (stereo not drawn)	i	i	i	i	i
CC(C)(C)c1ccc(OCCC(=O)NNC(=O)c2ccncc2)cc1	i	i	nt	nt	nt
CC[C@H](C)[C@H](NC(=O)[C@H](CO)NC(=O)[C@H](CC(C)C)NC(=O)[C@H](CO)NC(=O)[C@@H]1CCCN1C(=O)[C@H](CC(N)=O)NC(=O)[C@@H](N)CC(=O)O)C(=O)N[C@@H](CC(=O)O)C(=O)N[C@@H](CC(C)C)C(=O)N[C@H](C(=O)N[C@@H](Cc1ccccc1)C(=O)N[C@@H](Cc1cnc[nH]1)C(=O)N[C@@H](CC(C)C)C(=O)N[C@@H](CC(C)C)C(=O)N[C@@H](CCCNC(=N)N)C(=O)N[C@H](C(=O)N[C@@H](CC(C)C)C(=O)N[C@@H](CC(C)C)C(=O)N[C@@H](CCC(=O)O)C(=O)N[C@@H](CC(C)C)C(=O)N[C@@H](C)C(=O)N[C@@H](CCCNC(=N)N)C(=O)N[C@H](C(=O)N[C@@H](CCC(N)=O)C(=O)N[C@@H](CO)C(=O)N[C@@H](CCC(N)=O)C(=O)N[C@@H](CCCNC(=N)N)C(=O)N[C@@H](CCC(=O)O)C(=O)N[C@@H](CCCNC(=N)N)C(=O)N[C@@H](C)C(=O)N[C@@H](CCC(=O)O)C(=O)N[C@@H](CCC(N)=O)C(=O)N[C@@H](CC(N)=O)C(=O)N[C@@H](CCCNC(=N)N)C(=O)N[C@H](C(=O)N[C@H](C(=O)N[C@@H](Cc1ccccc1)C(=O)N[C@@H](CC(=O)O)C(=O)N[C@@H](CO)C(=O)N[C@H](C(N)=O)C(C)C)[C@@H](C)CC)[C@@H](C)CC)[C@@H](C)O)[C@@H](C)O)[C@@H](C)O	nt	nt	i	i	i
Nc1nc(CN2CCN(c3ccccc3F)CC2)nc(Nc2ccc3c(c2)OCCO3)n1	23.1µM	i	i	i	i
S=c1[nH]nc(CNc2ccc(Cl)cc2)n1Cc1ccccc1	i	i	3.5µM	i	i
COc1cc(C2/C(=C(\O)c3ccc4c(c3)OCCO4)C(=O)C(=O)N2Cc2ccco2)cc(OC)c1OC (stereo not drawn)	i	i	i	nt	i
CCCCCCCc1nc2sc3c(c2c(=O)n1N)CC(C)(C)OC3	?	i	i	i	i
Cc1c(Cc2ccccc2)c(=O)n2c([nH]c3ccccc32)c1C#N	2.3µM	i	i	i	?
CC(C1OC(C)(C)C(O)C1O)C1CC[C@@]2(C)C3=CCC4C(C)(C)C(=O)CC[C@]4(C)C3CC[C@@]12C (stereo partly drawn)	nt	nt	i	i	i
CC(=O)NC(c1ccccc1)c1cc([N+](=O)[O-])c2cccnc2c1O (stereo not drawn)	?	i	7.94µM	i	i
Cc1ccc(C)c(NS(=O)(=O)c2ccc(NC(=O)CSc3ccc(Cl)cc3)cc2)c1	?	i	i	i	i
Cc1cc2cc3c(cc2nc1SCc1ccccn1)OCCO3	?	i	i	i	i
COc1cccc(-c2c(C(=O)N/N=C(\C)c3cccs3)nnn2-c2nonc2N)c1	i	i	?	i	?
CCOC(=O)Cc1c(C)nc2c(-c3ccccc3)cnn2c1C	?	i	i	i	i
SMILES	ELG1 DNA repair	TSHR antagonist	RORg inh	Coupling enz	Gal4-VP16 FLuc
C/C(=N\NC(=O)c1nnn(-c2nonc2N)c1-c1ccc(Cl)c(Cl)c1)c1ccncc1	i	-87	i	i	i
COC(=O)c1c(C)[nH]c(C(=O)OCc2ccc(F)cc2)c1C	?	i	i	i	i
Cc1sc2ncnc(SCC(=O)c3ccc(O)cc3O)c2c1C	i	i	13µM	i	?
CCC1CCCCN1C(=O)COc1cccc2c1CCN(C)C2=O (stereo not drawn)	?	i	?	i	i
Cn1c(=O)c2c(nc(NCc3ccco3)n2C)n(C)c1=O	i	i	i	i	i
CC(C)NC(=S)NC(=O)/C=C/c1cccc2ccccc12	i	i	1.41µM	i	4.47µM
O=C(/C=C/c1ccco1)Nc1ccc(Cl)c(S(=O)(=O)N2CCOCC2)c1	16µM	i	i	i	i
COC(=O)CCCC1=CC2=CC(=O)C(C)(OC(=O)c3cccs3)C(=O)C2=CN1CCN1CCOCC1 (stereo not drawn)	i	i	i	-38!	i
Cn1c(SCC(=O)NCc2ccc3c(c2)OCO3)nc2scc(-c3cccs3)c2c1=O	13µM	i	i	i	i
O=C(COC(=O)c1ccc(Cl)nc1)Nc1ccc(N2CCCCC2)cc1	?	i	nt	nt	nt
Cc1ccc(CN2CCN(CC(=O)N=Nc3c(O)[nH]c4ccccc34)CC2)cc1	8.2µM	i	i	i	i
